From ChEMBL document CHEMBL1157539, “Thousands of chemical starting points for antimalarial lead identification” (Nature, 2010) come the findings set out here.

As usually defined, the Inhibition is how much of the control response was suppressed.

Several values for one entry are separate records, joined by “and”; a condition that tells them apart may be missing. Equal entries are not always repeated.

In the first test the test system is Plasmodium falciparum. Briefly: GSK_TCMDC: Inhibition of Plasmodium falciparum 3D7 in whole red blood cells, using parasite LDH activity as an index of growth. Test compounds present at 2uM. It is filed as functional.
For the compound `CC(C)CNCc1ccc(-c2ccc(CN(C(=O)Nc3ccccc3)C3CCN(Cc4ccccc4)CC3)cc2)cc1.O=C(O)C(F)(F)F`, the Inhibition stood at 100%.

With `Br.CC(Cc1ccc(CSC(C)C)cc1)NCC(O)c1cccc(Cl)c1` (centres undefined), the Inhibition was 98%.

With `Cc1ccc(C[C@@H](C)NC[C@H](O)c2cccc(C(F)(F)F)c2)cc1.O=C(O)/C=C/C(=O)O`, the Inhibition is recorded as 100%.

The subject of a further test is Plasmodium falciparum. The test can be described thus: GSK_TCMDC: Inhibition of Plasmodium falciparum Dd2 in whole red blood cells, using parasite LDH activity as an index of growth. Test compounds present at 2uM. It is filed as functional.
Turning to `COCCSc1ccc(CC(C)NCC(O)c2cccc(Cl)c2)cc1.Cl` (centres undefined), the Inhibition stood at 73%.

On to `CNCCCCCCOc1ccc(CC(C)NCC(O)c2cccc(C(F)(F)F)c2)cc1.Cl` (centres undefined), for which the Inhibition is 79%.

On to `O=C(C=Cc1ccc(-c2ccccc2)cc1)NC1CCC(CN2CCC(c3c[nH]c4ccccc34)CC2)CC1` (centres undefined), for which the Inhibition is 85% and 98%.

In turn, `COCC(=O)N(Cc1ccccc1-c1cccc(CNCCc2ccccc2)c1)C1CCN(Cc2ccccc2)CC1.O=C(O)C(F)(F)F` displayed an Inhibition of 36%.

On to `CC[C@H]1CN2CC[C@H]1C[C@H]2[C@H](O)c1cc(-c2ccc(F)cc2)nc2ccc(OC)cc12.Cl`, for which the Inhibition was 98%.

In the case of `O=C1NCN(c2ccc(O)cc2)C12CCN(CCCC(c1ccc(F)cc1)c1ccc(F)cc1)CC2`, the Inhibition was found to be 34%.

In turn, `O=C(Nc1ccc(Oc2ccccc2)cc1)N1CCC(CN2CCC(c3c[nH]c4ccccc34)CC2)CC1` yielded an Inhibition of 59%.

In the case of `CC[C@H]1CN2CC[C@H]1C[C@H]2[C@H](O)c1cc(-c2ccc(OC(F)(F)F)cc2)nc2ccc(OC)cc12.Cl`, the Inhibition was 99%.

On to `CN(c1cc(NC(=O)c2ccc(F)cc2)ccn1)C1CCN(Cc2ccc(C#N)cc2)CC1.O=C(O)C(F)(F)F`, for which the Inhibition is 54%.

Take `CC[C@H]1CN2CC[C@H]1C[C@H]2[C@H](O)c1cc(N2CCC3CCCCC3C2)nc2ccc(OC)cc12` (some centres undefined): the Inhibition came to 99%.

The compound `CC[C@H]1CN2CC[C@@H]1C[C@H]2[C@H](O)c1ccnc2ccc(Cl)cc12.Cl` returned an Inhibition of 98%.

Compound `CN(c1cc(NC(=O)c2ccccc2)ccn1)C1CCN(Cc2cccc(F)c2)CC1.O=C(O)C(F)(F)F` showed an Inhibition of 94%.

In the case of `O=C(c1cc(C(=O)NCc2ccc(Cl)cc2)c(=O)n(Cc2ccc(Cl)cc2)c1)c1cc(F)ccc1O`, the Inhibition was determined as 2%.

Turning to `CCCCCCCc1cc(=O)c2ccccc2[nH]1`, the Inhibition is 94%.

Consider `O=C(C=C1c2ccccc2-c2ccccc21)NC1CCC(CN2CCC(c3c[nH]c4ccccc34)CC2)CC1` (centres undefined), for which the Inhibition is 64% and 67%.

As for `Br.CC[C@H]1CN2CCc3cc(OC)c(OC)cc3[C@@H]2C[C@@H]1C[C@H]1NCCc2c1cc(OC)c(O)c2I`, the Inhibition is listed as 100%.

With `OC(CNC1CCCCC1)c1ccc(Cl)c(Cl)c1` (centres undefined), the Inhibition was 96%.

With `O=C(/C=C/c1cccc2ccccc12)NC1CCC(CN2CCC(c3c[nH]c4ccccc34)CC2)CC1` (centres undefined), the Inhibition is 72% and 66%.

With `O=C(/C=C/c1ccc([N+](=O)[O-])cc1)NC1CCC(CN2CCC(c3c[nH]c4ccccc34)CC2)CC1` (centres undefined), the Inhibition is 61% and 81%.

Consider `C#CCN1CCC2=C(C1)c1c(O)cc(C(C)CCCc3ccc(F)cc3)cc1OC2(C)C` (centres undefined), for which the Inhibition came to 90%.

With `CCCCc1ccc2[nH]cc(C3=CCN(C)CC3)c2c1Br`, the Inhibition was 94%.

For `COc1cc(C=CC(=O)N2CCC(CN3CCC(c4c[nH]c5ccccc45)CC3)CC2)ccc1O`, the Inhibition came out at 25%.

Compound `CCCCCCCCNCC(O)c1ccc(Cl)c(Cl)c1.Cl` (centres undefined) returned an Inhibition of 87%.

The compound `O=C(CCC(=O)c1ccc2c3c(cccc13)CC2)NC1CCC(CN2CCC(c3c[nH]c4ccccc34)CC2)CC1` (centres undefined) yielded an Inhibition of 13%.

`CC(C)CCNC(=O)c1cc(C(=O)c2cc(F)ccc2O)cn(CCC(C)C)c1=O` yielded an Inhibition of 45%.

Take `CC(=O)C1(c2ccccc2)CCN(CCC2(c3ccc(Cl)c(Cl)c3)CN(C(=O)CC(C)C)CCO2)CC1` (centres undefined): the Inhibition is 94%.

Regarding `O=C(C=Cc1ccccc1Br)NC1CCC(CN2CCC(c3c[nH]c4ccccc34)CC2)CC1` (centres undefined), the Inhibition is 57% and 32%.

`CCCc1c(C(=O)NC2CCC(CN3CCC(c4c[nH]c5ccccc45)CC3)CC2)cnn1-c1ccc(Cl)cc1` (centres undefined) gave an Inhibition of 37%.

Take `O=C(CCCCCc1ccccc1)NC1CCC(CN2CCC(c3c[nH]c4ccccc34)CC2)CC1` (centres undefined): the Inhibition is given as 5%.

For `CC[C@H]1CN2CCc3cc(OC)c(OC)cc3[C@@H]2C[C@@H]1C[C@H]1NCCc2c1cc(OC)c(OC)c2Br`, the Inhibition came to 97%.

Take `COc1cccc(C2(C)CCN(CCCCNC(=O)c3ccc(NC(=O)c4ccc(Cl)cc4)cc3)CC2)c1.Cl`: the Inhibition was 72%.
